Among the data in PubChem BioAssay (NCATS) are Potency and activity change, negative = inhibition values, retold here.

Experiment [1] can be described thus: Cytotoxicity counterscreen for inhibitors of SARS-CoV-2 cell entry (AID 1645845). Further: nearly all actives have a fitted effect of over 50% in size. A digest of the protocol: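 48 h compound treatment (after 1 h preincubation), HEK293-ACE2 cells, 37 C/5% CO2; ATP luminescence endpoint; normalized to cell wells and media blanks.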
The nature of experiment [2]: Primary qHTS to identify inhibitors of SARS-CoV-2 cell entry (AID 1645846). Further: nearly all actives have a fitted effect of over 45% in size. The following applies: activity change, negative = inhibition: at 57.1 µM (top of the series) unless noted. A digest of the protocol: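 Inhibition of spike-mediated entry was scored in human ACE2-transfected Expi293F cells. Particles were MLV-pseudotyped with Wuhan-Hu-1 S carrying a 19-aa C-terminal deletion; signal was luciferase after two days, scaled between spike PP and fusion-protein-free PP.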

Where “and” joins values, the source holds several entries; their conditions need not be identical. Equal entries are not always repeated. Inconclusive results are not listed. Calls of active or inactive are those of the source. The call rests on the fitted dose curve.
Potency means the concentration at half of the fitted maximal effect.

As for `C[C@]12CC[C@@H]3c4ccc(O)cc4CC[C@H]3[C@@H]1C[C@@H](O)[C@@H]2O`, the Potency result in experiment [1] is “inactive”. In experiment [2], the activity change, negative = inhibition is -20% and -12.5%.
Turning to `CC(C)NCCCC1(C(N)=O)c2ccccc2-c2ccccc21`, the Potency result in experiment [1] and in experiment [2] was “inactive” in each case.
With `O=Cc1ccccc1C=O`, the Potency result in experiment [1] was “inactive”. In experiment [2], the activity change, negative = inhibition is -7.57%.
As to `CCN(CC)CC(=O)Nc1c(C)cccc1C`, the Potency result in experiment [1] and in experiment [2] was “inactive” throughout.
On to `Cc1ccc(Nc2c(F)cccc2Cl)c(CC(=O)O)c1`, for which the Potency entry in experiment [1] and in experiment [2] was “inactive” each time.
With `CCCC(=O)O[C@]1(C(=O)CC)CC[C@H]2[C@@H]3CCC4=CC(=O)CC[C@]4(C)[C@H]3[C@@H](O)C[C@@]21C`, the Potency entry in experiment [1] and in experiment [2] was “inactive” throughout.
In the case of `Cc1cccc(N(C)C(=S)Oc2ccc3ccccc3c2)c1`, the Potency entry in experiment [1] is “inactive”. Besides, the activity change, negative = inhibition in experiment [2] was -10.5% and -29.1%.
For the compound `COc1ccc2c(c1)c(CC(=O)O)c(C)n2C(=O)c1ccc(Cl)cc1`, the Potency result in experiment [1] and in experiment [2] was “inactive” each time.
Consider `CCOC(=O)OCC/C(SC(=O)OCC)=C(\C)N(C=O)Cc1cnc(C)nc1N`, for which the Potency result in experiment [1] and in experiment [2] was “inactive” throughout.
In the case of `OCC(CO)N[C@H]1C[C@](O)(CO)[C@@H](O)[C@H](O)[C@H]1O`, the Potency entry in experiment [1] and in experiment [2] was “inactive” in each case.
`Cc1cccc(N(C)C(=S)Oc2ccc3c(c2)C2CCC3C2)c1` (stereo not given): the Potency result in experiment [1] and in experiment [2] was “inactive” throughout.
Consider `Cc1ncc(COP(=O)(O)O)c(C=O)c1O`, for which the Potency entry in experiment [1] was “inactive”. Moreover, the activity change, negative = inhibition in experiment [2] was -19%.
Consider `FC(F)(F)C(F)(F)C(F)(F)C(F)(F)C(F)(F)C(F)(F)C(F)(F)C(F)(F)Br`, for which, in experiment [1], the Potency entry is “inactive”. Besides, the activity change, negative = inhibition in experiment [2] was -12.9%.
The like results for `C#C[C@]1(OC(C)=O)CC[C@H]2[C@@H]3CCC4=C/C(=N/O)CC[C@@H]4[C@H]3CC[C@@]21CC` were, in that order, “inactive” and -15.4%.
For `CCc1oc2ccccc2c1C(=O)c1cc(Br)c(O)c(Br)c1`, in that order: “inactive” and -14%.
With `COCCc1ccc(OCC(O)CNC(C)C)cc1` (stereo not given), the Potency entry in experiment [1] is “inactive”. Moreover, the activity change, negative = inhibition in experiment [2] is -1.24%.
For `CCOCCn1c(N2CCCN(C)CC2)nc2ccccc21`, the Potency result in experiment [1] was “inactive”. Moreover, the activity change, negative = inhibition in experiment [2] is -36.1%.
Regarding `O=C(O)c1ccc(OCCCOc2ccc(C(=O)O)cc2)cc1`, the Potency entry in experiment [1] was “inactive”. In addition, the activity change, negative = inhibition in experiment [2] was -2.21%.
On to `O=C(O)CNC(=O)c1ccccc1I`, for which, in experiment [1], the Potency result is “inactive”. The activity change, negative = inhibition in experiment [2] was -21.9%.
As to `Cc1ccc(=O)n(-c2ccccc2)c1`, the Potency result in experiment [1] and in experiment [2] was “inactive” in each case.
For `Oc1ccc(C(O)CNCCCCCCNCC(O)c2ccc(O)c(O)c2)cc1O` (stereo not given), the Potency result in experiment [1] and in experiment [2] was “inactive” throughout.
Regarding `CN1[C@@H]2CC[C@H]1CC(NC(=O)n1c(=O)[nH]c3ccccc31)C2` (stereo not given in full), the Potency result in experiment [1] and in experiment [2] was “inactive” in each case.
For the compound `COc1cc(NS(=O)(=O)c2ccc(N)cc2)nc(OC)n1`, the Potency result in experiment [1] was “inactive”. Besides, in experiment [2], the activity change, negative = inhibition amounted to 2.7%.
On to `CC(=O)OC[C@H]1O[C@@](COC(C)=O)(O[C@H]2O[C@H](COC(C)=O)[C@@H](OC(C)=O)[C@H](OC(C)=O)[C@H]2OC(C)=O)[C@@H](OC(C)=O)[C@@H]1OC(C)=O`, for which the Potency entry in experiment [1] was “inactive”. Moreover, the activity change, negative = inhibition in experiment [2] is -0.185%.
Turning to `C[C@H](O)C(=O)Nc1c(I)c(C(=O)NC(CO)CO)c(I)c(C(=O)NC(CO)CO)c1I`, the Potency result in experiment [1] was “inactive”. For the same compound, the activity change, negative = inhibition in experiment [2] came out at 4.46%.
For `Cc1cc(C)c(/C=C2\C(=O)Nc3ccccc32)[nH]1`, in that order: “inactive” and -6.25%.
The like results for `CC(=O)/C=C/C=C1/C2CCC(C2)C1(C)C` (stereo not given) were, in that order, “inactive” and -3.44%.
Regarding `CC(=O)O[C@]1(C(C)=O)CC[C@H]2[C@@H]3C=C(Cl)C4=CC(=O)CC[C@]4(C)[C@H]3CC[C@@]21C`, the Potency result in experiment [1] was “inactive”. Further, the activity change, negative = inhibition in experiment [2] was -27.6%.
As for `Nc1ccn(C2CO[C@H](CO)O2)c(=O)n1` (stereo not given in full), the Potency entry in experiment [1] and in experiment [2] was “inactive” each time.
For the compound `C[C@H](N)C(=O)N[C@@H](C)C(=O)NC1[C@H]2CN(c3nc4c(cc3F)c(=O)c(C(=O)O)cn4-c3ccc(F)cc3F)C[C@@H]12` (stereo not given in full), the Potency result in experiment [1] is “inactive”. In experiment [2], the activity change, negative = inhibition was -23%.
On to `CCOC(=O)OC(C)OC1=C(C(=O)Nc2ccccn2)N(C)S(=O)(=O)c2ccccc21` (stereo not given), for which the Potency entry in experiment [1] and in experiment [2] was “inactive” in each case.
Take `CC(=O)OCC(=O)[C@@]1(O)CC[C@H]2[C@@H]3CCC4=CC(=O)C=C[C@]4(C)[C@H]3[C@@H](O)C[C@@]21C`: the Potency result in experiment [1] and in experiment [2] was “inactive” each time.
For the compound `CCCCCCCCCCCCOCCOCCOCCOCCOCCOCCOCCOCCOCCO`, the Potency in experiment [1] and in experiment [2] was 11.2 µM (active) throughout.
As for `Cc1ccc(N(CC2=NCCN2)c2cccc(O)c2)cc1`, in experiment [1], the Potency entry is “inactive”. Moreover, in experiment [2], the activity change, negative = inhibition was -6.91% and 2.72%.
For `C[C@H](N)[C@H](O)c1cccc(O)c1`, in experiment [1], the Potency result was “inactive”. Also, the activity change, negative = inhibition in experiment [2] was 1.07%.
For `Cc1c(N(C)C)c(=O)n(-c2ccccc2)n1C`, in that order: “inactive” and -10.1%.
Consider `Cc1c(F)cc2c(=O)c(C(=O)O)cn3c2c1CCC3C` (stereo not given), for which the Potency result in experiment [1] and in experiment [2] was “inactive” in each case.
With `CC(C)[C@@H]1CC[C@@H](C)CC1=O`, the Potency entry in experiment [1] and in experiment [2] was “inactive” in each case.
In the case of `CN1CCC(=C2c3ccccc3CC(=O)c3sccc32)CC1`, the Potency result in experiment [1] was “inactive”. The activity change, negative = inhibition in experiment [2] is -26%.
Turning to `O=C(CCCN1CC=C(n2c(=O)[nH]c3ccccc32)CC1)c1ccc(F)cc1`, the Potency entry in experiment [1] and in experiment [2] was “inactive” throughout.
`COc1cc(NS(=O)(=O)c2ccc(N)cc2)ncn1`: the Potency entry in experiment [1] and in experiment [2] was “inactive” in each case.
Regarding `CC(=O)OCC(=O)[C@@]1(O)CCC2C3CCC4=CC(=O)CC[C@]4(C)C3[C@@H](O)C[C@@]21C` (stereo not given in full), the Potency entry in experiment [1] and in experiment [2] was “inactive” each time.
Turning to `NS(=O)(=O)c1cc2c(cc1Cl)NCNS2(=O)=O`, the Potency entry in experiment [1] and in experiment [2] was “inactive” in each case.
`CC1(C)O[C@@H]2C[C@H]3[C@@H]4CCC5=CC(=O)CC[C@]5(C)[C@@]4(F)[C@@H](O)C[C@]3(C)[C@]2(C(=O)CCl)O1`: the Potency entry in experiment [1] and in experiment [2] was “inactive” throughout.
With `C[C@@H](C1=C(CCN(C)C)Cc2ccccc21)c1ccccn1`, the Potency entry in experiment [1] is “inactive”. Also, the activity change, negative = inhibition in experiment [2] is -25.9%.
